According to PubChem BioAssay (NCI):
Compounds without any hit were thinned out: in the full panel of roughly 83,000, 20% have a hit.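 Compound tested at a single concentration for 48 hours in 96-well plates; a percent growth value below 10 was scored as active.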 Values without a mark were called inactive. The source made the active and inactive calls.

What follows are compounds tested on HS 578T breast (assay: NCI-60 one-dose screen, 48 h (100 = growth as untreated, 0 = no growth, -100 = all killed)). Details: 10 µM.
Description: Growth inhibition of the HS 578T human tumor cell line is measured as a screen for anti-cancer activity. Cells are grown in 96 well plates and exposed to the test compound for 48 hours. Compounds are tested at a single concentration, which is 10^-5 M for most compounds. The reported endpoint is percent growth (GI% or GIPRCNT), where numbers from 0 - 100% represent growth inhibition, and numbers from -100% - 0 represent cell death. For example, a value of 40 represents 60% growth inhibition. A value of 0 means no net growth occurred over the course of the experiment. A value of -40 indicates 40% of cells at the beginning of the experiment died by the end of the experiment. A value of -100 means all cells are dead at the end of the experiment.
NCI-60 Human Tumor Cell Lines Screen was performed using the standard one-dose NCI protocol, which is described in more detail at https://dtp.cancer.gov/discovery_development/nci-60/default.htm.
Compounds with GIPRCNT values below 10 were considered active. Activity score was based on GIPRCNT using the following formula: […]
Score is 0 for GIPRCNT values of 100 or above, 50 for GIPRCNT values of 0, and 100 for GIPRCNT values of -100.

Compound | growth
COc1cc([C@@H]2c3cc4c(cc3[C@H](SC(=N)N)[C@H]3COC(=O)[C@H]23)OCO4)cc(OC)c1OC | 34.2%
N#CCC1CCCC1 | 106%
Oc1ccccc1-c1nnc(Cn2c(Cc3cccc4ccccc34)nc3ccccc32)o1 | 99.5%
C=CCn1c(C)nc2cc(Nc3nc(Nc4ccc5nc(C)n(CC=C)c5c4)c4ccccc4n3)ccc21 | -48.1% (active)
O=C1/C(=C/c2ccc(O)cc2)CSc2ccc(Cl)cc21 | 71.1%
NS(=O)(=O)c1ccc(N2N=C(c3ccc(-c4ccccc4)cc3)CC2c2ccc(Cl)cc2)cc1 (stereo not given) | 88.6%
COc1cc(/C=C/C(=O)c2cc(-c3ccc(F)cc3)ccc2O)cc(OC)c1OC | 86%
COc1cccc(-c2nnc(COc3ccc(-c4nc5ccc(C)cc5[nH]4)cc3OC)o2)c1 | 31.1%
Cc1ccc(/C(CS(=O)(=O)c2ccc(C)cc2)=N\O)cc1 | 113%
O=C(COc1ccc(Cl)cc1Cl)Oc1coc(CSc2nc3ccccc3s2)cc1=O | -1.61% (active)
CCOc1nc(-c2ccccc2)cc2c(O)c(C(=O)NC(C)C)[nH]c(=O)c12 | 82.5%
O=C/C=C/c1ccc([N+](=O)[O-])cc1Cl | 108%
Cc1cc(=O)oc2cc(OCc3cn(CC(O)CO)nn3)ccc12 (stereo not given) | 27%
O=C(COc1ccc(-c2nc3ccccc3[nH]2)cc1)N=Nc1c(O)[nH]c2ccccc12 | 103%
CC1(CO)CCCC12OCCO2 (stereo not given) | 119%
CCCCCC(=O)N1c2ccccc2NC2=C(C(=O)CC(c3ccc(OC)c(OC)c3)C2)C1c1ccc(C(F)(F)F)cc1 (stereo not given) | 78.7%
COc1cccc(C(=O)NNc2nc(N3CCN(C4CCCCC4)CC3)nc(N3CCN(C(c4ccccc4)c4ccccc4)CC3)n2)c1 | 74.2%
Cc1cc(O)c(C2=NN(c3ccc(S(N)(=O)=O)cc3)C(c3ccc(N(C)C)cc3)C2)c(C)c1Cl (stereo not given) | 82.5%
CCOC(=O)c1cc2c(n1Cc1ccccc1)-c1oncc1CC2 | 76.8%
Clc1ccc(-c2nc(-c3cccs3)cn3ccnc23)cc1 | 87%

Compound | growth
CCOC(=O)c1ccc(NC(=O)Nc2nncs2)cc1 | 25.3%
O=C(Nc1cccc(-c2nc3ccccc3[nH]2)c1)c1cccc(NC(=O)c2ccco2)c1 | 79.4%
Cc1ccc(Cl)cc1Nc1nc(C(F)(F)F)ccc1C(=O)N/N=C/c1c(Cl)cccc1Cl | -10.1% (active)
Cc1ccc(C)c(S(=O)(=O)NC2c3ccccc3Oc3ccccc32)c1 | 107%
C[n+]1c(/C=C/c2c[nH]c3ccccc23)ccc2ccccc21 | 103%
NC1CCC(Nc2nc(NCc3cc(Cl)ccc3O)c3ncn(C4CCCC4)c3n2)CC1 (stereo not given) | -1.92% (active)
Cc1ccc2oc(=O)cc(/C(=C3/C=CC=N3)c3ccc[nH]3)c2c1 | 12.9%
COc1cc(N=C2C(=O)N(Cc3ccccc3)c3ccccc32)cc(OC)c1OC | 82.9%
NC(=O)C12C(=O)NC(=O)C1(C(=O)O)C21CCCC1 (stereo not given) | 107%
Cn1cnc([N+](=O)[O-])c1Sc1nnc(-c2ccccc2)c(-c2ccccc2)n1 | 106%
O=C1/C(=C/c2ccc(O)cc2)Oc2ccc(Cl)cc21 | 87.1%
CCCCOCCOCCOCc1cc2c(cc1Br)OCO2 | 108%
NC1CCC(Nc2nc(NCc3ccc(-c4ccccc4O)nc3)c3ncn(C4CCCC4)c3n2)CC1 (stereo not given) | 8.94% (active)
CC(C)c1[nH]nc2c(NCc3ccc(-c4ccccn4)cc3)nc(SCCN(C)C)nc12 | 21.4%
CCCc1c(CC)c(=N)c2ccccc2n1C | 76.5%
O=C(NNC(=O)c1ccncc1)Nc1ccc([N+](=O)[O-])cc1 | 107%
COc1cc(C2C(C#N)=C(c3c[nH]c4ccccc34)Nc3nc(N)[nH]c(=O)c32)cc(OC)c1OC (stereo not given) | 96%
O=C(O)CNS(=O)(=O)c1ccc(OCCOc2ccc(S(=O)(=O)NCC(=O)O)cc2)cc1 | 99.4%
O=C(O)CCCN1C(=O)NC2(C1=O)c1ccccc1-c1ccccc12 | 93.9%
Cc1ccc([P+](Cc2ccccc2)(c2ccccc2)c2ccccc2)cc1 | 44.8%
